SMILES strings stand for the structures. Hit rate of the full screen: of about 330,000 compounds, about 960 (0.29%) were called active. The sample holds actives, similar compounds and a random draw of the others, so the mix is not that of the screen.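 How the source made its calls: active means compounds whose signal lies at least 3.5 SD above the mean of all wells on their plate; inactive means the rest.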

This assay can be described thus: inducers of MIN6 beta-cell proliferation, primary screen, ATP luminescence, uHTS (AID 2380).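 Further: 0% = DMSO-treated cells in low-serum medium and 100% = 10% serum control.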 To be noted: MIN6 cells proliferation, ATPlite luminescence, 48 h; at 10 µM; active compounds read high; 100% = growth in 10% serum; cells starved in 0.2% serum. For orientation: In ATP-based viability assays light output follows the ATP content of the culture.
As to `COc1cccc(NC(=O)C2CCCN(c3ncnc4c3nc3n4CCCCC3)C2)c1` (centres undefined), the proliferation was 5.62% (inactive).

Take `N#CCc1ccc(NC(=O)c2ccccc2C(=O)Nc2ccc(CC#N)cc2)cc1`: the proliferation is -4.24% (inactive).

As to `NS(=O)(=O)c1ccc(-c2ccc(/C=C3\SC(=O)NC3=O)o2)cc1`, the proliferation is 2.43% (inactive).

On to `O=C(NN=Cc1ccc(N2CCOCC2)cc1)c1cc2ccccc2cc1O`, for which the proliferation is -1.83% (inactive).

Consider `Cn1cc(-c2ccccc2)cc(C#N)c1=O`, for which the proliferation is -2.8% (inactive).

For the compound `CN(C)c1nc(N)nc(Cn2nnc(-c3ccc(C(F)(F)F)cc3)n2)n1`, the proliferation is 1.04% (inactive).

As for `O=C(Nc1cccn(Cc2c(Cl)cccc2Cl)c1=O)c1ccc(Cl)cc1`, the proliferation is 0.88% (inactive).

Turning to `Cc1cc(NC(=O)COn2nnc3ccccc32)no1`, the proliferation was -1.01% (inactive).

As for `CN(Cc1ccc(F)cc1Cl)S(=O)(=O)c1cccs1`, the proliferation was 5.5% (active).

As to `Cc1cc(=O)oc2cc(OCC3CC(c4ccccc4Cl)=NO3)ccc12` (centres undefined), the proliferation was -5.28% (inactive).

For `CCOC(=O)c1csc(CCNC(=O)c2oc3c(Cl)cc(C)cc3c2C)n1`, the proliferation was -3.1% (inactive).

`N#Cc1cccc(CN2CCC(=O)N(CCO)CC2)c1`: the proliferation was -4.43% (inactive).

For `COc1ccc(N(CC(=O)Nc2cc(OC)ccc2OC)S(=O)(=O)c2c(C)noc2C)cc1`, the proliferation is -0.48% (inactive).

With `CCn1c(=O)n(CC)c2cc(N3CCCC3)c(NC(=O)c3ccccc3Br)cc21`, the proliferation was 13.7% (active).

Take `O=C(Nc1ccc(F)cc1)C1CCCN(S(=O)(=O)c2ccc(-n3cnnn3)cc2)C1` (centres undefined): the proliferation was 0% (active).

With `c1ccc(C[C@H]2CNCCN2CCC23CC4CC(CC(C4)C2)C3)cc1`, the proliferation is -8% (inactive).

As to `O=C(Cc1c(F)cccc1Cl)N1CCN(C(=O)c2ccco2)CC1`, the proliferation was -0.41% (inactive).

For the compound `Cc1ccc(C(=O)Nc2ccc(NC(=O)c3cccs3)cc2)c(C)c1`, the proliferation was 0% (active).

For the compound `COc1ccc(-n2nnnc2CNC(=O)c2ccc3ccccc3c2)cc1`, the proliferation is -1.98% (inactive).

Consider `NC(=O)c1nsc(C(=O)N(CCCN2CCOCC2)C(C(=O)NC2CCCCC2)c2ccc(Cl)cc2)c1N` (centres undefined), for which the proliferation is 0% (inactive).

`CC(C)c1nnc(NC(=O)COC(=O)/C=C/c2ccc([N+](=O)[O-])cc2)s1`: the proliferation was 0.53% (inactive).

Consider `COc1ccc(CN2CCNC(=O)C2CC(=O)NCc2cn[nH]c2-c2ccccc2)c(F)c1` (centres undefined), for which the proliferation was 0.21% (inactive).

On to `COc1ccc(N(CC(=O)Nc2cc(OC)cc(OC)c2)S(=O)(=O)c2c(C)n[nH]c2C)cc1`, for which the proliferation is -2.27% (inactive).

For `Cc1scc(C(=O)NNC(=S)NCc2ccccc2)c1C`, the proliferation was 0% (inactive).

`CC(C)(C)C1CCC(OC(=O)CCC(=O)Nc2ccccc2)CC1` (centres undefined): the proliferation is 0% (inactive).

On to `COc1ccc(/C=N/NC(=O)C2CC2)c(OC)c1OC`, for which the proliferation is 0.51% (inactive).

As for `Cc1nn(CC(=O)Nc2ccc(N(C)C)cc2)c(C)c1[N+](=O)[O-]`, the proliferation is 3.2% (inactive).

On to `CN(Cc1c(F)cccc1Cl)S(=O)(=O)c1cccs1`, for which the proliferation is 0% (inactive).

As to `CCCCn1c(N)c(N(CC)C(=O)/C=C/c2ccco2)c(=O)[nH]c1=O`, the proliferation is -1.59% (inactive).

Values taken from PubChem BioAssay AID2380 (Sanford-Burnham Center for Chemical Genomics, 2010).
